According to ChEMBL document CHEMBL2218924, “A broad activity screen in support of a chemogenomic map for kinase signalling research and drug discovery” (Biochem J, 2013):

biological target: Mitogen-activated protein kinase 8 (Homo sapiens) (UniProt P45983); details: at 10 µM
Sequence (P45983 whole entry): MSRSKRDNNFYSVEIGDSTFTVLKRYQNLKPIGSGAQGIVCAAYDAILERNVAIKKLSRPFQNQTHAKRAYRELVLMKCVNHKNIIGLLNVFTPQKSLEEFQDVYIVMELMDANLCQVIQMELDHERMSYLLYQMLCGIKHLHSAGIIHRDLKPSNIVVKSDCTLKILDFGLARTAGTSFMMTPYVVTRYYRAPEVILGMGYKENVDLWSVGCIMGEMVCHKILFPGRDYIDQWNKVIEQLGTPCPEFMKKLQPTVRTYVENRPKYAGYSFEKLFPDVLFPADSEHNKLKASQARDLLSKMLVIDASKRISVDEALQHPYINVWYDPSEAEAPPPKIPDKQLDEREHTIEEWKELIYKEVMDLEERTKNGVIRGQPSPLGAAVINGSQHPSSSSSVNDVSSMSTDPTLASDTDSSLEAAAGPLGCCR

Row | SMILES | residual activity
1 | O=C1NC(=O)C(c2cn(CCCn3ccnc3)c3ccccc23)=C1Nc1ccccc1 | 79%
2 | O=C1C(Cl)=C(N2C(=O)CCC2=O)C(=O)c2ccccc21 | 86%
3 | O=C(O)/C=C/c1cc(Br)c(Br)c(Br)c1Br | 72%
4 | CCOc1nc(NC(=O)Cc2cc(OC)ccc2OC)cc(N)c1C#N | -6%
5 | Oc1cccc(-c2nc(N3CCOCC3)c3oc4ncccc4c3n2)c1 | 77%
6 | N#C/C(=C1/Nc2ccccc2S1)c1ccnc(NCCc2cccnc2)n1 | 55%
7 | O=C1NC(=O)C(c2c[nH]c3ccccc23)=C1c1c[nH]c2ccccc12 | 35%
8 | O=c1cc(N2CCOCC2)oc2c(-c3ccccc3)cccc12 | 79%
9 | COc1cc2nccc(Oc3ccc(NC(=O)Nc4cc(C)on4)c(Cl)c3)c2cc1OC | 109%
10 | CC(C)N(CCC(=O)c1ccc2ccccc2c1)Cc1ccccc1 | 57%
11 | NC(=O)c1ccc(-c2nc(-c3ccc4c(c3)OCCO4)c(-c3ccccn3)[nH]2)cc1 | 87%
12 | O=C(Nc1ccc(Cl)cc1)c1ccccc1NCc1ccncc1 | 129%
13 | O=C1Cc2c([nH]c3ccc(Br)cc23)-c2ccccc2N1 | 88%
14 | O=C(NC(NC(=S)Nc1ccc(F)c([N+](=O)[O-])c1)C(Cl)(Cl)Cl)C(c1ccccc1)c1ccccc1 (centres undefined) | 102%
15 | O=C1Nc2ccc(Cl)cc2/C1=C/c1cc(Cl)c(O)c(Cl)c1 | 69%
16 | Fc1ccc(-c2nc3n(c2-c2ccncc2)CCS3)cc1 | 81%

biological target: Mitogen-activated protein kinase 9 (Homo sapiens) (UniProt P45984); details: at 1 µM
Sequence (P45984 whole entry, looked up): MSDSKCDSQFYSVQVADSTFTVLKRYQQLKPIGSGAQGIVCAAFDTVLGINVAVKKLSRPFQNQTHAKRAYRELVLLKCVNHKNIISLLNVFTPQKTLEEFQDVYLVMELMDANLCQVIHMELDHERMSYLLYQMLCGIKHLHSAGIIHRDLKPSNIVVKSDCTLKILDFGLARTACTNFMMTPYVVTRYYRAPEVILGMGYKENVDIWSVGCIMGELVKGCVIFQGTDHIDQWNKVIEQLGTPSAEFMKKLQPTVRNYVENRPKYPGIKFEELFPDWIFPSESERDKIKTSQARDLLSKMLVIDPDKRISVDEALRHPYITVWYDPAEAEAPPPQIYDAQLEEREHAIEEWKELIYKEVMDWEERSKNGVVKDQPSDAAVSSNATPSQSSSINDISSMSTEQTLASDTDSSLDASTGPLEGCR

Row | SMILES | residual activity
17 | O=C1NC(=O)C(c2cn(CCCn3ccnc3)c3ccccc23)=C1Nc1ccccc1 | 110%
18 | O=C1C(Cl)=C(N2C(=O)CCC2=O)C(=O)c2ccccc21 | 89%
19 | O=C(O)/C=C/c1cc(Br)c(Br)c(Br)c1Br | 100%
20 | NCCNc1ncc(C(N)=O)c(Nc2cccc(C(F)(F)F)c2)n1 | 103%
21 | CCOc1nc(NC(=O)Cc2cc(OC)ccc2OC)cc(N)c1C#N | -1%
22 | O=c1c(-c2ccc(F)cc2)c(-c2ccncc2)[nH]n1-c1ccc(Cl)cc1 | 7%
23 | CN([C@@H](Cc1ccc(OS(=O)(=O)c2cccc3cnccc23)cc1)C(=O)N1CCN(c2ccccc2)CC1)S(=O)(=O)c1cccc2cnccc12 | 114%
24 | Nc1n[nH]c2nc3ccccc3nc12 | 100%
25 | COc1ccc(-c2cnc3c(-c4ccsc4)cnn3c2)cc1 | 100%
26 | O=C1Cc2c([nH]c3ccc([N+](=O)[O-])cc23)-c2ccccc2N1 | 104%
27 | O=C1Cc2c([nH]c3ccc(Br)cc23)-c2ccccc2N1 | 87%
28 | Cc1cc(C)c(/C=C2\C(=O)Nc3ccccc32)[nH]1 | 102%
29 | N#Cc1c(NC(=O)c2cccc3ccccc23)sc2c1CCCC2 | 58%
30 | Fc1ccc(-c2nc3n(c2-c2ccncc2)CCS3)cc1 | 73%
31 | O=C1NC(=O)C(c2cn(CCCO)c3ncccc23)=C1c1cnccn1 | 96%

biological target: Mitogen-activated protein kinase 9 (Homo sapiens) (UniProt P45984); details: at 10 µM

Row | SMILES | residual activity
32 | O=C1NC(=O)C(c2cn(CCCn3ccnc3)c3ccccc23)=C1Nc1ccccc1 | 80%
33 | O=C1C(Cl)=C(N2C(=O)CCC2=O)C(=O)c2ccccc21 | 102%
34 | O=C(O)/C=C/c1cc(Br)c(Br)c(Br)c1Br | 72%
35 | NCCNc1ncc(C(N)=O)c(Nc2cccc(C(F)(F)F)c2)n1 | 76%
36 | O=C1Nc2ccccc2/C1=C\c1c(Cl)[nH]c2ccccc12 | 76%
37 | CCOc1nc(NC(=O)Cc2cc(OC)ccc2OC)cc(N)c1C#N | -11%
38 | O=c1c(-c2ccc(F)cc2)c(-c2ccncc2)[nH]n1-c1ccc(Cl)cc1 | -10%
39 | CN([C@@H](Cc1ccc(OS(=O)(=O)c2cccc3cnccc23)cc1)C(=O)N1CCN(c2ccccc2)CC1)S(=O)(=O)c1cccc2cnccc12 | 114%
40 | CC(C)N(CCC(=O)c1ccc2ccccc2c1)Cc1ccccc1 | 86%
41 | Nc1n[nH]c2nc3ccccc3nc12 | 84%
42 | COc1ccc(-c2cnc3c(-c4ccsc4)cnn3c2)cc1 | 100%
43 | O=C1Cc2c([nH]c3ccc([N+](=O)[O-])cc23)-c2ccccc2N1 | 101%
44 | O=C1Cc2c([nH]c3ccc(Br)cc23)-c2ccccc2N1 | 97%
45 | Cc1cc(C)c(/C=C2\C(=O)Nc3ccccc32)[nH]1 | 101%
46 | N#Cc1c(NC(=O)c2cccc3ccccc23)sc2c1CCCC2 | 74%
47 | Fc1ccc(-c2nc3n(c2-c2ccncc2)CCS3)cc1 | 20%
48 | O=C1NC(=O)C(c2cn(CCCO)c3ncccc23)=C1c1cnccn1 | 80%

biological target: Mitogen-activated protein kinase 10 (Homo sapiens) (UniProt P53779); details: at 1 µM
Sequence (P53779 whole entry): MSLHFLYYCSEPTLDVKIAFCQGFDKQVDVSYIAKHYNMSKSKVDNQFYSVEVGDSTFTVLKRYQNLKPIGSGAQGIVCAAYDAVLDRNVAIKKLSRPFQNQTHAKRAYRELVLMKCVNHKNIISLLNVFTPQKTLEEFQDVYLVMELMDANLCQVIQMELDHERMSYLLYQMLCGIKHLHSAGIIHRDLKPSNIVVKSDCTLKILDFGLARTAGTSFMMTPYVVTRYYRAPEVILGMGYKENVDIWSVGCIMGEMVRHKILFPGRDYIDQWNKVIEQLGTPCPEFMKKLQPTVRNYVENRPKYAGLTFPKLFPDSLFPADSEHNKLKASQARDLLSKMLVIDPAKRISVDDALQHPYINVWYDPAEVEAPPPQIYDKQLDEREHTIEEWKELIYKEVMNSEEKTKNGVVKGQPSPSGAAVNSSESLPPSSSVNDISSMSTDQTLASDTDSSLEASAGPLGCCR

Row | SMILES | residual activity
49 | COc1ccc(Cl)cc1NC(=O)Nc1cc(C)nc2ccccc12 | 85%
50 | O=C1C(Cl)=C(N2C(=O)CCC2=O)C(=O)c2ccccc21 | 88%
51 | O=C(c1ccccc1)c1ccc(N2CCOCC2)cc1O | 83%
52 | COc1ccc(CNC(=O)Nc2ncc([N+](=O)[O-])s2)cc1 | 65%
53 | O=C(O)/C=C/c1cc(Br)c(Br)c(Br)c1Br | 99%
54 | NCCNc1ncc(C(N)=O)c(Nc2cccc(C(F)(F)F)c2)n1 | 79%
55 | O=C1Nc2ccccc2/C1=C\c1c(Cl)[nH]c2ccccc12 | 83%
56 | CCOc1nc(NC(=O)Cc2cc(OC)ccc2OC)cc(N)c1C#N | -2%
57 | O=c1c(-c2ccc(F)cc2)c(-c2ccncc2)[nH]n1-c1ccc(Cl)cc1 | -2%
58 | Oc1cccc(-c2nc(N3CCOCC3)c3oc4ncccc4c3n2)c1 | 91%
59 | CCN1/C(=C/C(C)=O)Sc2ccc(OC)cc21 | 65%
60 | CN([C@@H](Cc1ccc(OS(=O)(=O)c2cccc3cnccc23)cc1)C(=O)N1CCN(c2ccccc2)CC1)S(=O)(=O)c1cccc2cnccc12 | 76%
61 | O=C1NC(=O)C(c2c[nH]c3ccccc23)=C1c1c[nH]c2ccccc12 | 56%
62 | O=c1cc(N2CCOCC2)oc2c(-c3ccccc3)cccc12 | 70%
63 | CC(C)N(CCC(=O)c1ccc2ccccc2c1)Cc1ccccc1 | 80%
64 | Nc1n[nH]c2nc3ccccc3nc12 | 80%
65 | COc1ccc(-c2cnc3c(-c4ccsc4)cnn3c2)cc1 | 88%
66 | O=C1Cc2c([nH]c3ccc([N+](=O)[O-])cc23)-c2ccccc2N1 | 70%
67 | O=C(Nc1ccc(Cl)cc1)c1ccccc1NCc1ccncc1 | 72%
68 | CC(C)[C@H](CO)Nc1nc(Nc2cc(N)cc(Cl)c2)c2ncn(C(C)C)c2n1 | 82%
69 | O=C(NC(NC(=S)Nc1ccc(F)c([N+](=O)[O-])c1)C(Cl)(Cl)Cl)C(c1ccccc1)c1ccccc1 (centres undefined) | 92%
70 | O=C1Nc2ccc(Cl)cc2/C1=C/c1cc(Cl)c(O)c(Cl)c1 | 64%
71 | N#Cc1c(NC(=O)c2cccc3ccccc23)sc2c1CCCC2 | 8%
72 | Nc1nccc(-c2c(-c3ccc(F)cc3)ncn2C2CCNCC2)n1 | 69%
73 | Fc1ccc(-c2nc3n(c2-c2ccncc2)CCS3)cc1 | 14%
74 | O=C1NC(=O)C(c2cn(CCCO)c3ncccc23)=C1c1cnccn1 | 89%
